Test results reported in PubChem BioAssay (NCI).
This is part of a sample that, as a whole, favours compounds with a hit. Of some 83,000 tested, about 20% had one in any assay.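 The endpoint reported here, percent growth, reads 100 for growth as untreated, 0 for no net growth and -100 for all cells dead.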 The source made the active and inactive calls. How the source made its calls: active means growth percent below 10; inactive means the rest.

system: NCI-H23 lung; assay: NCI-60 one-dose screen, 48 h (100 = growth as untreated, 0 = no growth, -100 = all killed); conditions: 10 µM

SMILES	growth
CN(C)c1nc2c([nH]1)c(=O)n(C)c(=O)n2C	99.8% (inactive)
NC(=S)N/N=C/c1ccc(N)cc1	89.5% (inactive)
N#Cc1ccc(OC(=O)Nc2ccc(Cl)c(Cl)c2)cc1	39.6% (inactive)
CCOC(=O)CSc1c([N+](=O)[O-])ncn1C	95.6% (inactive)
Cc1cc(=O)n(-c2ccc(F)cc2)[nH]1	103% (inactive)
c1ccc2c(c1)Sc1ccccc1S2	99% (inactive)
Nc1ncnc2c1nc(N)n2C1OC(CO)C(O)C1O (stereo not drawn)	-22.9% (active)
C=CCOC(=O)C(=O)OCC=C	110% (inactive)
O=[N+]([O-])c1cccc2nsnc12	108% (inactive)
CCOC(=O)c1cc2cccc(OC)c2oc1=O	110% (inactive)
CSC(=N\N=C\c1ccc(N(C)C)cc1)/N=C/N(C)C	112% (inactive)
O=C(O)CCCc1ccccc1	103% (inactive)
COc1cc([C@@H]2c3cc4c(cc3[C@H](O)[C@H]3COC(=O)[C@H]23)OCO4)cc(OC)c1OC	13.1% (inactive)
CCC(C)(O)c1ccc(C)cc1 (stereo not drawn)	103% (inactive)
O=C1C=CC(=O)N1c1ccc(I)cc1Cl	100% (inactive)
O=C(O)CCC(NC(=O)OCc1ccccc1)C(=O)O (stereo not drawn)	101% (inactive)
CC12CC3CC1C(C(=O)O2)C3C(=O)O (stereo not drawn)	96.8% (inactive)
CCc1nc(N)nc(N)c1-c1ccc(Cl)cc1	64.4% (inactive)
Cc1cc(OCCO)cc(C)c1Cl	106% (inactive)

SMILES	growth
Cc1nc2ccccc2c2nnc(SCC(=O)N(Cc3ccccc3)c3ccccc3)n12	89.1% (inactive)
COc1cccc(/C=N/NC(=S)NC2CC3CCC2C3)c1O (stereo not drawn)	71% (inactive)
CC(C)(O)C#CC#CC(C)(C)O	88.9% (inactive)
O=C(O)/C=C/c1ccc2c(c1)CCC2	113% (inactive)
COC(=O)Nc1nc2ccc(C(=O)c3cccs3)cc2[nH]1	14.2% (inactive)
C[N+](C)=c1ccc2nc3c(cc(Nc4ccccc4)c4ccccc43)oc-2c1	31.6% (inactive)
O=C(O)c1ccnc(Br)c1	97.8% (inactive)
Cc1ccccc1N=C(c1ccccc1)C1C(=O)c2ccccc2C1=O	87.6% (inactive)
O=c1[nH]nc(SC2CCCCC2)c(=O)[nH]1	91.3% (inactive)
C=CCc1cc(C(C)=O)cc(OC)c1O	108% (inactive)
CC(=O)OC(C(=O)O)c1ccccc1 (stereo not drawn)	111% (inactive)
Cc1cc(Cc2cc(C)c(N)cc2N)c(N)cc1N	86.6% (inactive)
Clc1ccc(-c2nnc(-c3cccc4ccccc34)o2)cc1	83.6% (inactive)
O=S(=O)(O)c1cc(O)c2c(N=Cc3ccccc3O)c(S(=O)(=O)O)ccc2c1	101% (inactive)
COCCCC/C(=N\OCCN)c1ccc(C(F)(F)F)cc1	100% (inactive)
COC(=O)Nc1cccc(Cl)c1OC	107% (inactive)
O=C(O)CNC(=O)c1ccccc1	107% (inactive)
Cc1ccc(C(=O)NC2c3ccccc3Oc3ccccc32)cc1	70.4% (inactive)
CC(=O)NC(N)=S	103% (inactive)
